Compounds without any hit were thinned out: in the full panel of roughly 79,000, 15% have a hit. Unmarked numbers belong to inactive results. Activity calls are given as the source filed them. Rule as the data show it: active = growth inhibition above about 70%; inactive = the rest.
Columns and labels:
[1] = NCI Yeast Anticancer Drug Screen. Data for the rad52 strain (AID 147);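 also: 0% = growth of vehicle-treated control cultures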; conditions: S. cerevisiae rad52 mutant growth inhibition, active compounds read high
In short: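 The repair-mutant yeast strain was incubated with compounds, then growth was read and inhibition derived relative to vehicle.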

[2] = NCI Yeast Anticancer Drug Screen. Data for the wt1 strain (AID 149);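 also: 0% = growth of vehicle-treated wt1 cultures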; conditions: S. cerevisiae wt1 strain (SPY 50644) growth inhibition, active compounds read high
In short: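 wt1 strain grown with compound or vehicle; inhibition taken from the growth difference.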

[3] = NCI Yeast Anticancer Drug Screen. Data for the rad50EPP+ strain (AID 151);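 also: 0% = growth of vehicle-treated control cultures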; conditions: S. cerevisiae rad50 mutant strain, active compounds read high
In short: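 Vehicle-normalised growth inhibition; rad50EPP+ yeast strain, altered in DNA damage repair, compound-treated.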

[4] = NCI Yeast Anticancer Drug Screen. Data for the mgt1 strain (AID 153); conditions: S. cerevisiae mgt1 mutant growth inhibition, active compounds read high
In short: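 Vehicle-normalized growth inhibition is determined in mgt1 yeast, a strain selected for a defined alteration in DNA repair or cell cycle control.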

[5] = NCI Yeast Anticancer Drug Screen. Data for the rad50 strain (AID 155);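 also: 0% = growth of vehicle-only cultures of the same strain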; conditions: S. cerevisiae rad50 strain growth inhibition, active compounds read high
In short: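 DNA repair mutant yeast, compound exposure, growth read-out; inhibition is taken relative to vehicle.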

[6] = NCI Yeast Anticancer Drug Screen. Data for the mec2-1 strain (AID 157); conditions: S. cerevisiae mec2-1 strain, active compounds read high
In short: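 Mutant yeast (mec2-1) grown with compound; growth inhibition relative to vehicle control reported.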

[7] = NCI Yeast Anticancer Drug Screen. Data for the rad14 strain (AID 159);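 also: 0% = growth of vehicle-treated control cultures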; conditions: S. cerevisiae rad14 strain growth inhibition, active compounds read high
In short: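 DNA repair-defective yeast, compound-exposed; % growth inhibition derived by comparison with vehicle-treated controls.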

[8] = NCI Yeast Anticancer Drug Screen. Data for the sgs1 mgt1 strain (AID 161);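 also: 0% = growth of cultures given vehicle only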; conditions: S. cerevisiae sgs1 mgt1 strain, active compounds read high
In short: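 Growth of a repair-deficient yeast mutant was monitored after compound treatment and expressed as inhibition relative to vehicle-treated cultures.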

[9] = NCI Yeast Anticancer Drug Screen. Data for the CLN2oe strain (AID 163);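 also: 0% = growth of vehicle-only control cultures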; conditions: S. cerevisiae CLN2oe strain, active compounds read high
In short: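 Compounds are applied to yeast harbouring a defined cell-cycle control change; reduced growth compared with vehicle-treated controls gives the value.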

[10] = NCI Yeast Anticancer Drug Screen. Data for the cln2 rad14 strain (AID 165);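 also: 0% = growth equal to vehicle treated cultures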; conditions: S. cerevisiae cln2 rad14 strain, active compounds read high
In short: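 Readout is yeast growth inhibition versus vehicle-treated controls, using a strain with cln2 and rad14 alterations exposed to compound.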

[11] = NCI Yeast Anticancer Drug Screen. Data for the bub3 strain (AID 167); conditions: S. cerevisiae bub3 mutant strain, active compounds read high
In short: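 In this screen, a yeast mutant lacking normal mitotic checkpoint function is challenged with compound. Relative growth versus vehicle gives the inhibition value.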

[12] = NCI Yeast Anticancer Drug Screen. Data for the wt2 strain (AID 169);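 also: 0% = growth of vehicle-treated yeast cultures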; conditions: S. cerevisiae wt2 strain growth inhibition, active compounds read high
In short: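 Against vehicle-treated controls, the growth of yeast exposed to each compound was compared, and the inhibition was recorded.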

[13] = NCI Yeast Anticancer Drug Screen. Data for the mlh1 strain (AID 171);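 also: 0% = growth of vehicle-treated control cultures of the same strain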; conditions: S. cerevisiae mlh1 strain growth inhibition, active compounds read high
In short: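 Measured: yeast growth. Reference: vehicle-treated controls. Organism: strain with a defined alteration affecting DNA damage repair or cell cycle control, treated with compound.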

[14] = NCI Yeast Anticancer Drug Screen. Data for the mlh1 rad18 strain (AID 175); conditions: S. cerevisiae mlh1 rad18 strain growth inhibition, active compounds read high
In short: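 Genetically defined yeast (DNA repair-deficient) exposed to compounds; growth inhibition determined relative to vehicle.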

[15] = NCI Yeast Anticancer Drug Screen. Data for the rad18 strain (AID 177); conditions: S. cerevisiae rad18 mutant growth inhibition, active compounds read high
In short: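 Vehicle-treated cultures served as the baseline for scoring compound-induced growth inhibition in DNA-repair-mutant yeast.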

[16] = NCI Yeast Anticancer Drug Screen. Data for the sgs1 strain (AID 173);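 also: 0% = growth of vehicle-only control cultures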; conditions: S. cerevisiae sgs1 mutant, active compounds read high
In short: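 Each compound was added to cultures of the altered yeast strain. Growth was recorded, and inhibition was derived by comparison with vehicle controls.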

[17] = at 5.0 µM (retest, dose inferred, filed as 0.5)
[18] = at 50.0 µM (retest, dose inferred, filed as 5.0)

CC(C)[N+]([O-])(CCCNc1c2ccccc2nc2cccc([N+](=O)[O-])c12)C(C)C
growth inhibition ([1]; at 1.2 µM): 48%
growth inhibition ([1]; at 3.7 µM): 83% (active)
growth inhibition ([1]; at 11.0 µM): 94% (active)
growth inhibition ([1]; at 33.0 µM): 96% (active)
growth inhibition ([1]; at 100.0 µM): 98% (active)
growth inhibition ([2]; at 1.2 µM): 0%
growth inhibition ([2]; at 3.7 µM): 3%
growth inhibition ([2]; at 11.0 µM): 18%
growth inhibition ([2]; at 33.0 µM): 78% (active)
growth inhibition ([2]; at 100.0 µM): 94% (active)
growth inhibition ([3]; at 1.2 µM): 6%
growth inhibition ([3]; at 3.7 µM): 26%
growth inhibition ([3]; at 11.0 µM): 66%
growth inhibition ([3]; at 33.0 µM): 91% (active)
growth inhibition ([3]; at 100.0 µM): 97% (active)
growth inhibition ([4]; at 1.2 µM): 0%
growth inhibition ([4]; at 3.7 µM): 6%
growth inhibition ([4]; at 11.0 µM): 24%
growth inhibition ([4]; at 33.0 µM): 90% (active)
growth inhibition ([4]; at 100.0 µM): 98% (active)
growth inhibition ([5]; at 1.2 µM): 24%
growth inhibition ([5]; at 3.7 µM): 57%
growth inhibition [5, 17]: 70% (active)
growth inhibition ([5]; at 11.0 µM): 86% (active)
growth inhibition ([5]; at 33.0 µM): 93% (active)
growth inhibition [5, 18]: 97% (active)
growth inhibition ([5]; at 50.0 µM): 87.6% (active)
growth inhibition ([5]; at 100.0 µM): 96% (active)
growth inhibition ([6]; at 1.2 µM): 13%
growth inhibition ([6]; at 3.7 µM): 69%
growth inhibition [6, 17]: 68%
growth inhibition ([6]; at 11.0 µM): 96% (active)
growth inhibition ([6]; at 33.0 µM): 98% (active)
growth inhibition [6, 18]: 99% (active)
growth inhibition ([6]; at 50.0 µM): 87% (active)
growth inhibition ([6]; at 100.0 µM): 99% (active)
growth inhibition ([7]; at 1.2 µM): 50%
growth inhibition ([7]; at 3.7 µM): 93% (active)
growth inhibition ([7]; at 11.0 µM): 98% (active)
growth inhibition ([7]; at 33.0 µM): 99% (active)
growth inhibition ([7]; at 100.0 µM): 99% (active)
growth inhibition [8, 17]: 89% (active)
growth inhibition [8, 18]: 98% (active)
growth inhibition ([8]; at 50.0 µM): 93.6% (active)
growth inhibition ([9]; at 1.2 µM): -3%
growth inhibition ([9]; at 3.7 µM): 2%
growth inhibition ([9]; at 11.0 µM): 42%
growth inhibition ([9]; at 33.0 µM): 88% (active)
growth inhibition ([9]; at 100.0 µM): 95% (active)
growth inhibition [10, 17]: 96% (active)
growth inhibition [10, 18]: 99% (active)
growth inhibition ([10]; at 50.0 µM): 96% (active)
growth inhibition ([11]; at 1.2 µM): -14%
growth inhibition ([11]; at 3.7 µM): -8%
growth inhibition [11, 17]: -2%
growth inhibition ([11]; at 11.0 µM): 33%
growth inhibition ([11]; at 33.0 µM): 90% (active)
growth inhibition [11, 18]: 97% (active)
growth inhibition ([11]; at 50.0 µM): 11.9%
growth inhibition ([11]; at 100.0 µM): 98% (active)
growth inhibition ([12]; at 1.2 µM): 1%
growth inhibition ([12]; at 3.7 µM): 5%
growth inhibition ([12]; at 11.0 µM): 24%
growth inhibition ([12]; at 33.0 µM): 89% (active)
growth inhibition ([12]; at 100.0 µM): 96% (active)
growth inhibition ([13]; at 1.2 µM): 3%
growth inhibition ([13]; at 3.7 µM): 10%
growth inhibition ([13]; at 11.0 µM): 37%
growth inhibition ([13]; at 33.0 µM): 91% (active)
growth inhibition ([13]; at 100.0 µM): 98% (active)
growth inhibition [14, 17]: 92% (active)
growth inhibition [14, 18]: 98% (active)
growth inhibition ([14]; at 50.0 µM): 95.2% (active)
growth inhibition ([15]; at 1.2 µM): 96% (active)
growth inhibition ([15]; at 3.7 µM): 96% (active)
growth inhibition ([15]; at 11.0 µM): 96% (active)
growth inhibition ([15]; at 33.0 µM): 97% (active)
growth inhibition ([15]; at 100.0 µM): 97% (active)

O=[N+]([O-])c1cc2no[n+]([O-])c2cc1N1CCCCC1
growth inhibition ([1]; at 1.2 µM): 31%
growth inhibition ([1]; at 3.7 µM): 65%
growth inhibition ([1]; at 11.0 µM): 98% (active)
growth inhibition ([1]; at 33.0 µM): 96% (active)
growth inhibition ([1]; at 100.0 µM): 95% (active)
growth inhibition ([2]; at 1.2 µM): -32%
growth inhibition ([2]; at 3.7 µM): 53%
growth inhibition ([2]; at 11.0 µM): 99% (active)
growth inhibition ([2]; at 33.0 µM): 98% (active)
growth inhibition ([2]; at 100.0 µM): 97% (active)
growth inhibition ([3]; at 1.2 µM): 26%
growth inhibition ([3]; at 3.7 µM): 83% (active)
growth inhibition ([3]; at 11.0 µM): 98% (active)
growth inhibition ([3]; at 33.0 µM): 99% (active)
growth inhibition ([3]; at 100.0 µM): 98% (active)
growth inhibition ([4]; at 1.2 µM): 4%
growth inhibition ([4]; at 3.7 µM): 56%
growth inhibition ([4]; at 11.0 µM): 98% (active)
growth inhibition ([4]; at 33.0 µM): 98% (active)
growth inhibition ([4]; at 100.0 µM): 98% (active)
growth inhibition ([5]; at 1.2 µM): 22%
growth inhibition ([5]; at 3.7 µM): 62%
growth inhibition [5, 17]: 24%
growth inhibition ([5]; at 11.0 µM): 93% (active)
growth inhibition ([5]; at 33.0 µM): 96% (active)
growth inhibition [5, 18]: 74% (active)
growth inhibition ([5]; at 50.0 µM): 90% (active)
growth inhibition ([5]; at 100.0 µM): 95% (active)
growth inhibition ([6]; at 1.2 µM): 28%
growth inhibition ([6]; at 3.7 µM): 82% (active)
growth inhibition [6, 17]: 41%
growth inhibition ([6]; at 11.0 µM): 98% (active)
growth inhibition ([6]; at 33.0 µM): 98% (active)
growth inhibition [6, 18]: 93% (active)
growth inhibition ([6]; at 50.0 µM): 92.8% (active)
growth inhibition ([6]; at 100.0 µM): 97% (active)
growth inhibition ([7]; at 1.2 µM): -8%
growth inhibition ([7]; at 3.7 µM): 56%
growth inhibition ([7]; at 11.0 µM): 99% (active)
growth inhibition ([7]; at 33.0 µM): 99% (active)
growth inhibition ([7]; at 100.0 µM): 98% (active)
growth inhibition [8, 17]: 1%
growth inhibition [8, 18]: -4%
growth inhibition ([8]; at 50.0 µM): 92.4% (active)
growth inhibition ([9]; at 1.2 µM): 27%
growth inhibition ([9]; at 3.7 µM): 60%
growth inhibition ([9]; at 11.0 µM): 96% (active)
growth inhibition ([9]; at 33.0 µM): 97% (active)
growth inhibition ([9]; at 100.0 µM): 97% (active)
growth inhibition [10, 17]: 0%
growth inhibition [10, 18]: -46%
growth inhibition ([10]; at 50.0 µM): 90.7% (active)
growth inhibition ([11]; at 1.2 µM): -24%
growth inhibition ([11]; at 3.7 µM): -8%
growth inhibition [11, 17]: -2%
growth inhibition ([11]; at 11.0 µM): 71% (active)
growth inhibition ([11]; at 33.0 µM): 96% (active)
growth inhibition [11, 18]: -16%
growth inhibition ([11]; at 50.0 µM): 91.3% (active)
growth inhibition ([11]; at 100.0 µM): 96% (active)
growth inhibition ([12]; at 1.2 µM): 0%
growth inhibition ([12]; at 3.7 µM): 74% (active)
growth inhibition ([12]; at 11.0 µM): 99% (active)
growth inhibition ([12]; at 33.0 µM): 99% (active)
growth inhibition ([12]; at 100.0 µM): 98% (active)
growth inhibition ([13]; at 1.2 µM): 24%
growth inhibition ([13]; at 3.7 µM): 68%
growth inhibition ([13]; at 11.0 µM): 98% (active)
growth inhibition ([13]; at 33.0 µM): 99% (active)
growth inhibition ([13]; at 100.0 µM): 100% (active)
growth inhibition ([16]; at 1.2 µM): 51%
growth inhibition ([16]; at 3.7 µM): 72% (active)
growth inhibition ([16]; at 11.0 µM): 98% (active)
growth inhibition ([16]; at 33.0 µM): 99% (active)
growth inhibition ([16]; at 100.0 µM): 98% (active)
growth inhibition [14, 17]: 51%
growth inhibition [14, 18]: 89% (active)
growth inhibition ([14]; at 50.0 µM): 91.5% (active)
growth inhibition ([15]; at 1.2 µM): 31%
growth inhibition ([15]; at 3.7 µM): 73% (active)
growth inhibition ([15]; at 11.0 µM): 97% (active)
growth inhibition ([15]; at 33.0 µM): 97% (active)
growth inhibition ([15]; at 100.0 µM): 96% (active)

From PubChem BioAssay (NCI)
